Hit rate of the full screen: of about 68,000 compounds, about 2,700 (4%) showed an effect of 50% or more. The full list was thinned out, with strong results kept by preference.
test system: Plasmodium berghei; test: Screen against P. berghei liver stage (PbLuc), transformed with Luciferase, at 2uM; type: functional, HepG2; conditions: tested at 2 uM

How did the INHIBITION turn out when `Cn1cc(N2CCC3(CCN(C(=O)[C@H]4CCCO4)C3)C2=O)cn1` (some centres undefined) was run?
Its INHIBITION is -28.81%.

Which INHIBITION does the source give for `CCCNC(=O)NCc1nc(C)c(C)o1` here?
The INHIBITION was 22.34%.

With `CCn1ccnc1CNCC(c1ccc(C)s1)N1CCOCC1` (centres undefined) as the compound, how does the INHIBITION read?
The INHIBITION was 76.65%.

For `Cc1ccc2c(c1)c(CNC(=O)C1CCCN(CC(N)=O)C1)nn2C` (centres undefined), which INHIBITION is on record?
Its INHIBITION is -1.87%.

For `CC(C)NC(=O)CS(=O)(=O)Cc1cc(Cl)c2c(c1)OCCO2`, which INHIBITION is on record?
The INHIBITION was 14.82%.

For `CCC(CO)NCc1ccc(-c2ccccc2)o1` (centres undefined), which INHIBITION is on record?
The INHIBITION was 12.02%.

How did the INHIBITION turn out when `Cn1ncc2c1CCCC2NCc1ccc(Br)s1` (centres undefined) was run?
Its INHIBITION is 54.86%.

How did the INHIBITION turn out when `Fc1cccc(CN2CCOCC3(CCN(C4CCOCC4)C3)C2)c1` (centres undefined) was run?
Its INHIBITION is 30.29%.

Which INHIBITION does the source give for `Cc1ccc(CN2CCc3nnc(CN4CCCC4=O)n3CC2)o1` here?
The INHIBITION was 47.97%.

How did the INHIBITION turn out when `COCCCNC1CCCN(c2ccc(C)nn2)C1` (centres undefined) was run?
Its INHIBITION is -73.41%.

Which INHIBITION does the source give for `Cc1cnc2n(c1=O)CC(C(=O)NCc1ccccc1Cl)CS2` (centres undefined) here?
The INHIBITION was 39.58%.

With `CCCn1ncc(CN2C[C@@H]3CCCN3C[C@H]2Cc2ccccc2)c1C` as the compound, how does the INHIBITION read?
Its INHIBITION is 37.6%.

Which INHIBITION does the source give for `C1CC(N2Cc3nnn(CC4CC4)c3C(COCC3CC3)C2)C1` (centres undefined) here?
The INHIBITION was 10.71%.

`NC(=O)c1cc2c(nc1N)CCN(C(=O)C1CCCCC1)C2` was tested. Which INHIBITION did it give?
Its INHIBITION is 6.97%.

Which INHIBITION does the source give for `CN(C)Cc1ccc(C2CCCCN2C(=O)c2cccnn2)cc1` (centres undefined) here?
Its INHIBITION is -9.15%.

How did the INHIBITION turn out when `Cc1cccc(CN2C[C@@H]3COC[C@]3(CNC(=O)c3cccn3C)C2)n1` was run?
The INHIBITION was -26.91%.

`c1ccc(CCN2CCCC(c3ccnc4nccn34)C2)cc1` (centres undefined) was tested. Which INHIBITION did it give?
Its INHIBITION is 32.74%.

Which INHIBITION does the source give for `O[C@H]1Cc2ccccc2[C@H]1Nc1ncccc1C(F)(F)F` here?
The INHIBITION was -12.95%.

For `Cc1cc(C(=O)N2CCn3cc(CN4CCOCC4)nc3C2)no1`, which INHIBITION is on record?
Its INHIBITION is 22.68%.

`CC1CCN(CC(O)CNc2ccc(Cl)cn2)CC1` (centres undefined) was tested. Which INHIBITION did it give?
Its INHIBITION is 58.9%.

How did the INHIBITION turn out when `CNC(=O)CCN1CCCC1c1ccccc1Br` (centres undefined) was run?
Its INHIBITION is 51.76%.

How did the INHIBITION turn out when `CC(=O)c1ccc(S(=O)(=O)NCc2cccnc2N(C)C)cc1` was run?
Its INHIBITION is 4.18%.

With `CC(C#N)CN(C)Cc1cc(Cl)cc2cccnc12` (centres undefined) as the compound, how does the INHIBITION read?
The INHIBITION was 28.91%.

`COCc1cc(N2C[C@@H](C)[C@](O)(C3CC3)C2)ncn1` was tested. Which INHIBITION did it give?
The INHIBITION was 8.09%.

For `Cc1nn(C)c2nc(N3CCCCC3c3ccc(F)cc3)sc12` (centres undefined), which INHIBITION is on record?
Its INHIBITION is 8.3%.

Which INHIBITION does the source give for `CCCc1cc(CN(C)C2CSCCSC2)n[nH]1` here?
The INHIBITION was -71.03%.

For `CC(C)(C)OC(=O)NCC1CCCCN1Cc1cccnc1` (centres undefined), which INHIBITION is on record?
The INHIBITION was 24.05%.

For `Cc1nn(C)c(Oc2ccc(Cl)cc2)c1CN1CCOC(CN)C1` (centres undefined), which INHIBITION is on record?
Its INHIBITION is 48.21%.

`COc1ccc(C2CC(=O)NCc3nc4ccccn4c32)cn1` (centres undefined) was tested. Which INHIBITION did it give?
Its INHIBITION is 54.3%.

From ChEMBL document CHEMBL4513216, “Probing the Open Global Health Chemical Diversity Library for Multistage-Active Starting Points for Next-Generation Antimalarials” (ACS Infect Dis, 2020)
